Results published in PubChem BioAssay (NCATS).
Several values for one entry are separate records, joined by “and”; a condition that tells them apart may be missing. Equal values may be shown once. Results filed as inconclusive are left out. Entries that show only a call come without a potency. Activity calls are given as the source filed them. Calls follow the shape of the dose curve; as a rule, active = well fitted cell-killing curve with a large enough effect; inconclusive = small, poorly fitted or top-dose-only effect, or effect the other way; inactive = flat fitted curve, though single readings scatter.

System: OV90
Test: Primary qHTS to identify gynecologic anti-cancer compounds using libraries of approved drugs and bioactive compounds (AID 1345084); also: nearly all actives have a fitted effect of over 55% in size
Details: Gynecologic cancer cell panel viability, ATPlite luminescence, 48 h; series mostly up to 57.5 µM
Outline: (§1)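 48 h compound exposure at 37 C, 5% CO2; five-point qHTS. ATPlite luminescence readout of cell ATP.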
Potency is read from the fitted curve at half-maximal effect.

SMILES	Potency
Nc1nc2c(ncn2COCCO)c(=O)[nH]1	inactive
CS(=O)(=O)c1cccc(CNc2nc(Nc3ccc4c(c3)CCC(=O)N4)ncc2C(F)(F)F)c1	inactive
CCOc1ccn(-c2ccc(F)cc2)c(=O)c1C(=O)Nc1ccc(Oc2ccnc(N)c2Cl)c(F)c1	inactive
N[C@@H]1CONC1=O	inactive
CNCc1ccc(-c2[nH]c3cc(F)cc4c3c2CCNC4=O)cc1	inactive
NC[C@H](O)c1ccc(O)c(O)c1	inactive
CNC(=O)c1ccccc1Sc1ccc2c(/C=C/c3ccccn3)n[nH]c2c1	11.2 µM (active)
CCCS(=O)(=O)Nc1ccc(F)c(C(=O)c2c[nH]c3ncc(Cl)cc23)c1F	inactive
Cc1ccc(-n2nc(C(C)(C)C)cc2NC(=O)Nc2ccc(OCCN3CCOCC3)c3ccccc23)cc1	inactive
Oc1ccc(C2CNCCc3c2cc(O)c(O)c3Cl)cc1 (stereo unspecified)	inactive

System: PA-1
Test: as above
Details: Gynecologic cancer cell panel viability, ATPlite luminescence, 48 h; series mostly up to 57.5 µM
Outline: as §1

SMILES	Potency
CCc1cncnc1N1CCN(Cc2nc3ccc(C(F)(F)F)cc3[nH]2)CC1	inactive
N#CC[C@H](C1CCCC1)n1cc(-c2ncnc3[nH]ccc23)cn1	inactive
Cn1cnc([N+](=O)[O-])c1Sc1ncnc2nc[nH]c12	1.12 µM (active) and 7.08 µM (active)
O=C(NOC[C@H](O)CO)c1ccc(F)c(F)c1Nc1ccc(I)cc1F	inactive
CCC(C)(C)C(=O)O[C@H]1C[C@@H](C)C=C2C=C[C@H](C)[C@H](CC[C@@H]3C[C@@H](O)CC(=O)O3)[C@H]21	inactive
Cc1oncc1C(=O)Nc1ccc(C(F)(F)F)cc1	11.2 µM (active)
COc1ccccc1[C@H](c1cccc2ccccc12)[C@@](C)(C#N)C(=O)N1CCC(c2cccc(C(F)(F)F)c2)CC1	inactive
C#Cc1cccc(Nc2ncnc3cc(OCCOC)c(OCCOC)cc23)c1	inactive
COc1cccc2cc(-c3nc(C4CCC(C(=O)O)CC4)n4ncnc(N)c34)[nH]c12 (stereo unspecified)	3.16 µM (active)
Nc1nc2c(ncn2COCCO)c(=O)[nH]1	inactive
CCOc1ccn(-c2ccc(F)cc2)c(=O)c1C(=O)Nc1ccc(Oc2ccnc(N)c2Cl)c(F)c1	inactive
CC1(C)CNc2cc(NC(=O)c3cccnc3NCc3ccncc3)ccc21	inactive
N[C@@H]1CONC1=O	inactive
CNCc1ccc(-c2[nH]c3cc(F)cc4c3c2CCNC4=O)cc1	inactive
S=C(NCc1ccc2c(c1)OCO2)N1CCN(c2ncnc3c2oc2ccccc23)CC1	inactive
NC[C@H](O)c1ccc(O)c(O)c1	inactive
Cc1ccc(-n2nc(C(C)(C)C)cc2NC(=O)Nc2ccc(OCCN3CCOCC3)c3ccccc23)cc1	inactive
Oc1ccc(C2CNCCc3c2cc(O)c(O)c3Cl)cc1 (stereo unspecified)	inactive

System: SKOV3
Test: as above
Details: Gynecologic cancer cell panel viability, ATPlite luminescence, 48 h; series mostly up to 57.5 µM
Outline: as §1

SMILES	Potency
Cn1cnc([N+](=O)[O-])c1Sc1ncnc2nc[nH]c12	inactive
O=C(NOC[C@H](O)CO)c1ccc(F)c(F)c1Nc1ccc(I)cc1F	inactive
CCC(C)(C)C(=O)O[C@H]1C[C@@H](C)C=C2C=C[C@H](C)[C@H](CC[C@@H]3C[C@@H](O)CC(=O)O3)[C@H]21	inactive
Cc1oncc1C(=O)Nc1ccc(C(F)(F)F)cc1	25.1 µM (active)
CCc1cc(Nc2nccc(-c3c(-c4ccc(OC)c(C(=O)Nc5c(F)cccc5F)c4)nc4ccccn34)n2)c(OC)cc1N1CCC(N2CCN(S(C)(=O)=O)CC2)CC1	inactive
C#Cc1cccc(Nc2ncnc3cc(OCCOC)c(OCCOC)cc23)c1	10 µM (active)
COc1cccc2cc(-c3nc(C4CCC(C(=O)O)CC4)n4ncnc(N)c34)[nH]c12 (stereo unspecified)	11.2 µM (active)
Nc1nc2c(ncn2COCCO)c(=O)[nH]1	inactive
CCOc1ccn(-c2ccc(F)cc2)c(=O)c1C(=O)Nc1ccc(Oc2ccnc(N)c2Cl)c(F)c1	inactive
CC1(C)CNc2cc(NC(=O)c3cccnc3NCc3ccncc3)ccc21	inactive
N[C@@H]1CONC1=O	inactive
CNCc1ccc(-c2[nH]c3cc(F)cc4c3c2CCNC4=O)cc1	inactive
NC[C@H](O)c1ccc(O)c(O)c1	inactive
Cc1ccc(-n2nc(C(C)(C)C)cc2NC(=O)Nc2ccc(OCCN3CCOCC3)c3ccccc23)cc1	inactive
Oc1ccc(C2CNCCc3c2cc(O)c(O)c3Cl)cc1 (stereo unspecified)	inactive

System: Tov-21-G
Test: as above
Details: Gynecologic cancer cell panel viability, ATPlite luminescence, 48 h; series mostly up to 57.5 µM
Outline: as §1

SMILES	Potency
CCc1cncnc1N1CCN(Cc2nc3ccc(C(F)(F)F)cc3[nH]2)CC1	inactive
Cn1cnc([N+](=O)[O-])c1Sc1ncnc2nc[nH]c12	1.12 µM (active) and 3.16 µM (active)
CCC(C)(C)C(=O)O[C@H]1C[C@@H](C)C=C2C=C[C@H](C)[C@H](CC[C@@H]3C[C@@H](O)CC(=O)O3)[C@H]21	inactive
Cc1oncc1C(=O)Nc1ccc(C(F)(F)F)cc1	25.1 µM (active)
CCc1cc(Nc2nccc(-c3c(-c4ccc(OC)c(C(=O)Nc5c(F)cccc5F)c4)nc4ccccn34)n2)c(OC)cc1N1CCC(N2CCN(S(C)(=O)=O)CC2)CC1	inactive
COc1ccccc1[C@H](c1cccc2ccccc12)[C@@](C)(C#N)C(=O)N1CCC(c2cccc(C(F)(F)F)c2)CC1	inactive
COc1cccc2cc(-c3nc(C4CCC(C(=O)O)CC4)n4ncnc(N)c34)[nH]c12 (stereo unspecified)	3.55 µM (active)
Cc1cc(Nc2nc(N[C@@H](C)c3ncc(F)cn3)ncc2Cl)n[nH]1	14.1 µM (active)
Nc1nc2c(ncn2COCCO)c(=O)[nH]1	inactive
CCOc1ccn(-c2ccc(F)cc2)c(=O)c1C(=O)Nc1ccc(Oc2ccnc(N)c2Cl)c(F)c1	inactive
CC1(C)CNc2cc(NC(=O)c3cccnc3NCc3ccncc3)ccc21	inactive
N[C@@H]1CONC1=O	inactive
CNCc1ccc(-c2[nH]c3cc(F)cc4c3c2CCNC4=O)cc1	inactive
S=C(NCc1ccc2c(c1)OCO2)N1CCN(c2ncnc3c2oc2ccccc23)CC1	inactive
NC[C@H](O)c1ccc(O)c(O)c1	inactive
CNC(=O)c1ccccc1Sc1ccc2c(/C=C/c3ccccn3)n[nH]c2c1	11.2 µM (active)
Cc1ccc(-n2nc(C(C)(C)C)cc2NC(=O)Nc2ccc(OCCN3CCOCC3)c3ccccc23)cc1	inactive
Oc1ccc(C2CNCCc3c2cc(O)c(O)c3Cl)cc1 (stereo unspecified)	inactive
